Records with an inconclusive call do not appear. Activity calls are given as the source filed them. The calls were made as follows: active = hit-call score of the fitted dose curve at least 0.9, where 1 is the maximum; inconclusive = response in the unintended direction; inactive = score below 0.9.
Target: human Peroxisome Proliferator-activated Receptor alpha (PPARa), PPARA (gene 5465) (UniProt Q07869)
Assay: NVS_NR_hPPARa: NovaScreen (NVS) Nuclear Receptor Binding Assay for human Peroxisome Proliferator-activated Receptor alpha (PPARa) (AID 2283359);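 also: activity means loss of TR-FRET signal versus DMSO baseline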
Procedure, shortened: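 Chemicals were first screened in duplicate at 25 uM, and active ones were retested across concentration series. Binding was monitored by TR-FRET one hour after dosing, with decreased signal against DMSO counted as activity.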

Chain of human Peroxisome Proliferator-activated Receptor alpha (PPARa), PPARA (gene 5465) (Q07869 whole entry, looked up): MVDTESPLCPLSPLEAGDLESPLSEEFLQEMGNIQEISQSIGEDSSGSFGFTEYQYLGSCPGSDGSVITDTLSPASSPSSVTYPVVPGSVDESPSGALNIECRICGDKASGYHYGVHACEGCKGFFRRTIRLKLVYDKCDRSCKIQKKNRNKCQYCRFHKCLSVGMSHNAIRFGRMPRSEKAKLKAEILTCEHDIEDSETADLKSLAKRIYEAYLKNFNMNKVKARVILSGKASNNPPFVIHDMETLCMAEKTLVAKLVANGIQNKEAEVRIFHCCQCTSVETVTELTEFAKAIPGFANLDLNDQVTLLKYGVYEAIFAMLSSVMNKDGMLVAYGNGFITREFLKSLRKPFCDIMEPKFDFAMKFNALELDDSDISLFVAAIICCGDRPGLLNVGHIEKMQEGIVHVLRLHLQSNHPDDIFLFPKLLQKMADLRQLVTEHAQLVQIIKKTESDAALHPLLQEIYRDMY

SMILES | outcome
COc1cc(C(C)(C)C)c(O)c(C(C)(C)C)c1 | inactive
CCCCCOC(=O)CCC | inactive
CCCCCCCCCCCCCCCC(=O)O | inactive

Target: Glucocorticoid receptor (Homo sapiens) (UniProt P04150)
Sequence (P04150 whole entry, looked up): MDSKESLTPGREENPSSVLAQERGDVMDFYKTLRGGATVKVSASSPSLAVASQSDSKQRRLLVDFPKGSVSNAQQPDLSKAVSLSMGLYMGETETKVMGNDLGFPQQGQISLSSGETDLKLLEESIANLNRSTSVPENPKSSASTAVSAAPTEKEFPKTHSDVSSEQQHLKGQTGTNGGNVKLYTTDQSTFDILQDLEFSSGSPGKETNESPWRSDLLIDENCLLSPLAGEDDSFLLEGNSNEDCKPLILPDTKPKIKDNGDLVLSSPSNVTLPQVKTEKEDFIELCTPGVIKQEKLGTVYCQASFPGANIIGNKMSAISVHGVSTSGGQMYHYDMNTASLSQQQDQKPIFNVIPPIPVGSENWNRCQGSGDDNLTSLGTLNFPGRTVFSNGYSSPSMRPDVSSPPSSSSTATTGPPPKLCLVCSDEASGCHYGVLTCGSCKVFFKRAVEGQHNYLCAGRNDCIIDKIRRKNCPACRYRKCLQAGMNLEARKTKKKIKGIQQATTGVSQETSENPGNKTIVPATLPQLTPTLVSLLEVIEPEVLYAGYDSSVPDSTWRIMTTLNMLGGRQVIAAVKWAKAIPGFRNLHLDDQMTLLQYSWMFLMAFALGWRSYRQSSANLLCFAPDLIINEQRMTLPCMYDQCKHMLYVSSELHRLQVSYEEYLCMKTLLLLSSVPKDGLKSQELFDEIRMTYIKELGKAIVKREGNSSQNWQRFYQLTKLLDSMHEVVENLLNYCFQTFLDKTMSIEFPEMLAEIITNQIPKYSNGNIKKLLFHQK
Assay: NVS_NR_hGR: NovaScreen (NVS) Nuclear Receptor Binding Assay for human Glucocorticoid Receptor (GR) (AID 2283363);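 as to AC50: activity is loss of specific radioligand binding signal relative to DMSO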
Procedure, shortened: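 Competitive displacement of a labelled ligand was measured on cell-free receptor preparations after 16 h exposure. Initial testing used 25 uM in duplicate with plate controls; confirmed actives went into concentration series.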

SMILES | AC50 | outcome
CC(C)C[C@H]1C(=O)N2CCC[C@H]2[C@]2(O)O[C@](NC(=O)[C@@H]3C=C4c5cccc6[nH]c(Br)c(c56)C[C@H]4N(C)C3)(C(C)C)C(=O)N12 | 1.44 µM (active) | 
Cc1ccc(C=O)cc1 |  | inactive
O=C1OC2(c3cc(Br)c(O)c(Br)c3Oc3c2cc(Br)c(O)c3Br)c2c(Cl)c(Cl)c(Cl)c(Cl)c21 | 3.83 µM (active) | 

Target: Nuclear receptor subfamily 1 group I member 2 (Homo sapiens) (UniProt O75469)
Sequence (O75469 whole entry, looked up): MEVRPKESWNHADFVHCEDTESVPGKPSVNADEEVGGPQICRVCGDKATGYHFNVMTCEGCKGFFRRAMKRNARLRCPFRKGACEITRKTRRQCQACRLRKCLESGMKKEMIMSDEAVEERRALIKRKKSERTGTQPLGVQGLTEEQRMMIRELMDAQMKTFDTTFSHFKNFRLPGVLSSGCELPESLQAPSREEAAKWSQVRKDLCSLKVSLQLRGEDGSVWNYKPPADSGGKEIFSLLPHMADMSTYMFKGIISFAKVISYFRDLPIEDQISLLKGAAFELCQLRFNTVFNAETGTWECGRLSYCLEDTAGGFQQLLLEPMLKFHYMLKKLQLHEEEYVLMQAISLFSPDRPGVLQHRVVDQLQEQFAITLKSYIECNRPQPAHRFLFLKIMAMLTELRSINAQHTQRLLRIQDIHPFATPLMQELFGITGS
Assay: NVS_NR_hPXR: NovaScreen (NVS) Nuclear Receptor Binding Assay for human Pregnane X Receptor (PXR) (AID 2283365);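 also: a drop in FRET signal versus DMSO baseline means the compound binds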
Procedure, shortened: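 Cell-free TR-FRET binding assay with extracted human PXR protein, read 2 h after dosing. Primary screen run in duplicate at 25 uM, actives followed in concentration series; loss of signal fitted against DMSO baseline.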

SMILES | outcome | AC50
NC(=O)NC1NC(=O)NC1=O (configuration not stated) | inactive | 
CC(C)C[C@H]1C(=O)N2CCC[C@H]2[C@]2(O)O[C@](NC(=O)[C@@H]3C=C4c5cccc6[nH]c(Br)c(c56)C[C@H]4N(C)C3)(C(C)C)C(=O)N12 |  | 1.04 µM (active)
CC(C)=CCCC(C)=CCCC(C)=CCO | inactive | 
CCC(=O)/C=C/C1C(C)=CCCC1(C)C (configuration not stated) | inactive | 
CCCC/C=C\CCCCCCCCCC=O | inactive | 
COc1cc(C(C)(C)C)c(O)c(C(C)(C)C)c1 | inactive | 
COc1c(Cl)c(Cl)c(Cl)c(Cl)c1Cl | inactive | 
CC(C)(C#N)c1cc(Cn2cncn2)cc(C(C)(C)C#N)c1 | inactive | 
CSc1nc(NC2CC2)nc(NC(C)(C)C)n1 |  | 3.05 µM (active)

Target: guinea pig Sigma Receptor, Non-selective Binding, SIGMAR1 (gene 100135589) (UniProt Q60492)
Sequence (Q60492 whole entry, looked up): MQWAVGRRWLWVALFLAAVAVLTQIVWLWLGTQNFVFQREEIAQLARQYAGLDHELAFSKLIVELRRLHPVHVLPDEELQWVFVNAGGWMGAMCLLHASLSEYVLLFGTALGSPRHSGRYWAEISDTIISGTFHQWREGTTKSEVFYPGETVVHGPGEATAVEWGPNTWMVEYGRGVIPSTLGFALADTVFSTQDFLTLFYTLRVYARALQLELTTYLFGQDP
Assay: NVS_OR_gSIGMA_NonSelective: NovaScreen (NVS) Nuclear Receptor Binding Assay for guinea pig Sigma Receptor, Non-selective Binding (AID 2283367)
Procedure, shortened: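 gp brain membr., radioligand displacement, 1 h, filtration + scint. counting; DMSO = baseline; 25 uM x2 primary, conc.-response confirm.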

SMILES | outcome | AC50
CC(C)=CCO | inactive | 
CCn1c2ccccc2c2cc(N)ccc21 |  | 12.3 µM (active)
O=P(c1ccccc1)(c1ccccc1)c1ccccc1 |  | 6.83 µM (active)
c1ccc2sc(SN(C3CCCCC3)C3CCCCC3)nc2c1 |  | 5.3 µM (active)
O=C=NC1CCC(CC2CCC(N=C=O)CC2)CC1 (configuration not stated) |  | 16.5 µM (active)

Target: Peroxisome proliferator-activated receptor gamma (Homo sapiens) (UniProt P37231)
Sequence (P37231 whole entry, looked up): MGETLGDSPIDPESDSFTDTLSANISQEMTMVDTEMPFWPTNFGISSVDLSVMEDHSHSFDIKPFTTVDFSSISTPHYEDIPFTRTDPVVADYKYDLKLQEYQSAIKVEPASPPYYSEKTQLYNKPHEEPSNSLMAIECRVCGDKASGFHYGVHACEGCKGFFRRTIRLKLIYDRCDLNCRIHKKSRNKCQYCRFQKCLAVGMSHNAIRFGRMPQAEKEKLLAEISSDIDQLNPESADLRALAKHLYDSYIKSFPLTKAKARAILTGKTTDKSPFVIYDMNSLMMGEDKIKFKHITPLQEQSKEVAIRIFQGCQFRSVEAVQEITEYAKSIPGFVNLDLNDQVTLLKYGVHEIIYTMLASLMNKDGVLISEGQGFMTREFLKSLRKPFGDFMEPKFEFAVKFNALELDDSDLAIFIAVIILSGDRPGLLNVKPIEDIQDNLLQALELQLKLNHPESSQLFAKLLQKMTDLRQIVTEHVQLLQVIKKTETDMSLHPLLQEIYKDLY
Assay: NVS_NR_hPPARg: NovaScreen (NVS) Nuclear Receptor Binding Assay for human Peroxisome Proliferator-activated Receptor gamma (PPARg) (AID 2283370)
Procedure, shortened: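 Cell-free fluorescence polarization binding to human PPARg protein, read 2 h after dosing. Primary screen in duplicate at 25 uM, actives followed in concentration series; loss of signal relative to DMSO scored.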

SMILES | outcome
CCCCCC(CO)CCC (configuration not stated) | inactive
CC(C)CCCCCCCOC(=O)c1ccc(C(=O)OCCCCCCCC(C)C)c(C(=O)OCCCCCCCC(C)C)c1 | inactive
OC1OC[C@@H](O)[C@H](O)[C@H]1O (some centres not stated) | inactive
O=C1C(c2[nH]c3ccc(S(=O)(=O)O)cc3c2O)=Nc2ccc(S(=O)(=O)O)cc21 | inactive
CCCC/C=C\CCCCCCCCCC=O | inactive
COC(C)CCO (configuration not stated) | inactive
O=C(Oc1ccccc1)c1ccc(O)cc1 | inactive
CCCCCCCCCCCCCCCC(=O)O | inactive

Target: human Dopamine Transporter (DAT), SLC6A3 (gene 6531) (UniProt Q01959)
Sequence (Q01959 whole entry, looked up): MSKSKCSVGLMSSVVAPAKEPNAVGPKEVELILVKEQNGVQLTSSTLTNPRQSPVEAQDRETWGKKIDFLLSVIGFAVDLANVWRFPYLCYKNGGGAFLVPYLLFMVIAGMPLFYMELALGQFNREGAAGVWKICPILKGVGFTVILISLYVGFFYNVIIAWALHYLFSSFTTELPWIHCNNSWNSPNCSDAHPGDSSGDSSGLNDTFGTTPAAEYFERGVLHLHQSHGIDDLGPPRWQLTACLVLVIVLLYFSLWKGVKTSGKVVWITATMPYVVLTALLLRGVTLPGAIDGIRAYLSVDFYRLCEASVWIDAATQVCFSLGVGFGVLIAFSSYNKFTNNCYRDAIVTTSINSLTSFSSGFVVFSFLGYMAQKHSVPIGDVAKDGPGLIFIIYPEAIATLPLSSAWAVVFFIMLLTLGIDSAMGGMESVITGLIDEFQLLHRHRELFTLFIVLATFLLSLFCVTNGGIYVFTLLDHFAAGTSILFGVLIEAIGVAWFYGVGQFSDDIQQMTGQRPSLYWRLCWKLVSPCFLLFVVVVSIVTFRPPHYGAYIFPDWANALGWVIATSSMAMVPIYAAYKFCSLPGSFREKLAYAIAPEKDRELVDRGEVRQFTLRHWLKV
Assay: NVS_TR_hDAT: NovaScreen (NVS) Transporter Assay for human Dopamine Transporter (DAT) (AID 2283374);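 also: activity means loss of bound radioligand signal relative to DMSO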
Procedure, shortened: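 Test chemicals were first screened in duplicate at 25 uM, with actives retested as concentration series. Displacement of a specific radioligand from cell-free human dopamine transporter was measured after 1 h by filtration and scintillation counting.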

SMILES | outcome | AC50
O=C(Cl)c1cccc(C(=O)Cl)c1 | inactive | 
Cc1ccc(O)c(C(C)(C)C)c1 |  | 25 µM (active)
CNC[C@H](O)c1cccc(O)c1 |  | 25 µM (active)

Target: rat Serotonin Transporter (SERT), Slc6a4 (gene 25553) (UniProt P31652)
Sequence (P31652 whole entry, looked up): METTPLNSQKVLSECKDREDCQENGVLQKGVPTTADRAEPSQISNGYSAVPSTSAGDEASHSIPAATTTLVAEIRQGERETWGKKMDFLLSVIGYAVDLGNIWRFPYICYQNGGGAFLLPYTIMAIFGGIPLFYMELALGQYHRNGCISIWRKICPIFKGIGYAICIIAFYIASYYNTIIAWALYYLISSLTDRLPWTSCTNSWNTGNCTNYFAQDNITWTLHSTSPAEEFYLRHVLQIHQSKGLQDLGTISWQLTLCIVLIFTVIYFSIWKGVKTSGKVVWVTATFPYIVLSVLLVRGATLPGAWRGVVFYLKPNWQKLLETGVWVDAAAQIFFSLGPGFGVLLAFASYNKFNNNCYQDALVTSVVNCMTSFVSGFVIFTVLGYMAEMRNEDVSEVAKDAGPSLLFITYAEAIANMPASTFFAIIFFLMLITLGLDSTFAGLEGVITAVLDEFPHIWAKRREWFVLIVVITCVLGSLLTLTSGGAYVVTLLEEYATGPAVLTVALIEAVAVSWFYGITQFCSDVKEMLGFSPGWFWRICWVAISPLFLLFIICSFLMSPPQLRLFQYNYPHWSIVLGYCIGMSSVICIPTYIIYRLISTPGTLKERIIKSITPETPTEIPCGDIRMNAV
Assay: NVS_TR_rSERT: NovaScreen (NVS) Transporter Assay for rat Serotonin Transporter (SERT) (AID 2283375)
Procedure, shortened: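 Rat forebrain membranes; radioligand displacement at SERT read by filter-based scintillation counting, 1 h after dosing. Screened in duplicate at 25 uM, actives then run in concentration series; loss of signal versus DMSO baseline.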

SMILES | outcome | AC50
Cc1cccc(C)c1C | inactive | 
CCn1c2ccccc2c2cc(N)ccc21 |  | 39.3 µM (active)
O=C=NC1CCC(CC2CCC(N=C=O)CC2)CC1 (configuration not stated) | inactive | 

Target: human Norepinephrine Transporter (NET), SLC6A2 (gene 6530) (UniProt P23975)
Sequence (P23975 whole entry, looked up): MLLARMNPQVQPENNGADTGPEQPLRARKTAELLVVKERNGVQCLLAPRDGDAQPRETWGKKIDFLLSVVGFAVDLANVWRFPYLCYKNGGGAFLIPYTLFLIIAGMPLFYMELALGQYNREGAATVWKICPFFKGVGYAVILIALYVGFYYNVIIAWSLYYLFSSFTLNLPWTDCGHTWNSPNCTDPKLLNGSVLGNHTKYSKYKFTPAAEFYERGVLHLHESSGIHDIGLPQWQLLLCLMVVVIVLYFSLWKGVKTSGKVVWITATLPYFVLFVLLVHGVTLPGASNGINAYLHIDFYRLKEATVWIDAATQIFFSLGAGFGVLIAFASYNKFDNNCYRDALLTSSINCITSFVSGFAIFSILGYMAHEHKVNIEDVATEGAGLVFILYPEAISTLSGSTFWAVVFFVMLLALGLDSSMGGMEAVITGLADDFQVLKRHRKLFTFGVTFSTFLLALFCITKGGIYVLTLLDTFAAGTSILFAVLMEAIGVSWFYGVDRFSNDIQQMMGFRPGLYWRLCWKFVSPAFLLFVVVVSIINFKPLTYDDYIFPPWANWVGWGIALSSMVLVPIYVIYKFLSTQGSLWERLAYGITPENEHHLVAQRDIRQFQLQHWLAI
Assay: NVS_TR_hNET: NovaScreen (NVS) Transporter Assay for human Norepinephrine Transporter (NET) (AID 2283377);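 also: cell-free membrane protein extracted from CHO cells expressing human NET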;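 as to AC50: displacement of radioligand from human NET seen as loss of scintillation signal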
Procedure, shortened: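 Scintillation counts of filter-retained radioligand served as the readout, taken 1 h post-dosing in a cell-free CHO-derived system. Test chemicals ran first at 25 uM in duplicate; confirmed hits were retested across concentrations.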

SMILES | AC50 | outcome
COc1cc2ncnc(Nc3cccc(Cl)c3)c2cc1OC | 1.77 µM (active) | 
CCn1c2ccccc2c2cc(N)ccc21 | 12.3 µM (active) | 
Nc1cc([N+](=O)[O-])ccc1Cl |  | inactive

From PubChem BioAssay (EPA / NIEHS)
